Compound activity: PubChem BioAssay, National Center for Advancing Translational Sciences (NCATS)
The list is not random: actives were taken first. Their share in the collection is about 12%.
JMJD2A Tudor inh: qHTS Assay for Inhibitors of JMJD2A-Tudor Domain | AlphaScreen JMJD2A-Tudor / H3K4me3 peptide binding | AID 504339, 2011 | hit rate 4.4% among 390,000 | Potency, µM (doses to about 114 µM), without a hit: top-dose activity change, negative = inhibition, usual class: inhibitors | Lysine-specific demethylase 4A (Homo sapiens), O75164; also: % is scaled to controls: 0 for no effect and ±100 for the full control effect; nearly all actives have a fitted effect of over 50% in size
BAZ2B inh: qHTS Assay for Inhibitors of BAZ2B; Potency, µM (doses to about 114 µM), without a hit: top-dose activity change, negative = inhibition, most hits filed as inhibitors; AID 504333, 2011; Bromodomain adjacent to zinc finger domain protein 2B (Homo sapiens), Q9UIF8; AlphaScreen BAZ2B-H3K14Ac peptide displacement; hit rate 4.4% among 360,000; also: % is scaled to controls: 0 for no effect and ±100 for the full control effect; nearly all actives have a fitted effect of over 60% in size
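BAZ2B 50 nM plus b-H3(5-23)K14Ac 50 nM, PBS pH 7.4/0.01% Tween-20, 30 min RT; compound added (max 110 uM), 30 min RT; streptavidin donor/Ni-chelate acceptor beads 10 ug/mL final, 20 min dark; AlphaScreen read.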
G9a block: qHTS Assay for Inhibitors of Histone Lysine Methyltransferase G9a; G9a H3K9 monomethylation, AlphaScreen, 2 h; hit rate 8.8% among 350,000; Potency, µM (highest dose often 102 µM), for inactives: top-dose activity, negative = inhibition, hits mostly inhibitors; Histone-lysine N-methyltransferase EHMT2 (Homo sapiens), Q96KQ7; AID 504332, 2011; also: % is scaled to controls: 0 for no effect and ±100 for the full control effect; nearly all actives have a fitted effect of over 75% in size
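G9a (20 nM) preincubated 15 min RT with compounds, then 500 nM biotinylated H3K9 peptide and 20 uM SAM added; 2 h RT reaction. Monomethyl-H3K9 product detected by AlphaScreen with anti-H3K9me1 antibody, streptavidin donor and anti-rabbit IgG acceptor beads.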
Sfp PPTase inh: qHTS Assay for Inhibitors of Bacillus subtilis Sfp phosphopantetheinyl transferase (PPTase). 4'-phosphopantetheinyl transferase ffp (Bacillus subtilis), Q9F4F7. Biochemical Sfp PPTase activity, qHTS. AID 1490, 2009. hit rate 3.5% among 310,000. Potency, µM, for inactives: largest response in the series, negative = inhibition, actives largely listed as inhibitors;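 also: the enzyme is Sfp with the accession as filed and its product quenches rhodamine fluorescence; 0% = enzyme reaction without inhibitor and -100% = no enzyme wells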
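Reaction rates are the 30-min fluorescence difference (ex 525, em 598 nm) in wells containing 15 nM Sfp, 5 uM rhodamine-CoA and 12.5 uM BHQ-2-YbbR at pH 7.6 with 10 mM MgCl2.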
L3MBTL1 inh: qHTS Assay for the Inhibitors of L3MBTL1. AlphaScreen L3MBTL1–H3K9me1 peptide binding. Potency, µM (titrated, usually from 57.1 µM), for the others: top-dose activity, negative = inhibition, actives largely listed as inhibitors. hit rate 0.66% among 230,000; also: % is scaled to controls: 0 for no effect and ±100 for the full control effect; nearly all actives have a fitted effect of over 60% in size
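Read-out is AlphaScreen signal from streptavidin donor and nickel chelate acceptor beads (10 ug/mL final each) bridging L3MBTL1 (50 nM) and biotinylated K9-monomethylated H3(1-15) peptide (75 nM), after 30 min compound exposure at room temperature.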
HP1b chromo inh: HTS for Inhibitors of HP1-beta Chromodomain Interactions with Methylated Histone Tails; Chromobox protein homolog 1 (Homo sapiens), P83916; AlphaScreen HP1-beta / biotin-H3K9me3 peptide binding; Potency, µM (doses to about 114 µM), for inactives: top-dose activity change, negative = inhibition, usual class: inhibitors; hit rate 0.56% among 390,000; AID 540317, 2011; also: nearly all actives have a fitted effect of over 70% in size
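HP1-beta protein (50 nM final) preincubated 30 min at room temperature with biotinylated H3(1-18)K9me3 peptide (50 nM) in PBS pH 7.4, 0.01% Tween-20, then compound added for 30 min. AlphaScreen streptavidin donor/nickel chelate acceptor beads (10 ug/mL final), 30 min dark, luminescence read.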
* = called active by the depositor; ? = inconclusive; / = no result given; ! = a repeat was not active; [ ] = remark or other dose. Calls follow the shape of the dose curve; as a rule, active = well fitted curve in the direction sought with a large enough effect; inconclusive = small, poorly fitted or top-dose-only effect, or another doubt; inactive = no such curve, though single readings can be large; an effect the other way counts as inactive or inconclusive. Potency is read from the fitted curve at half-maximal effect.

SMILES	JMJD2A Tudor inh	BAZ2B inh	G9a block	Sfp PPTase inh	L3MBTL1 inh	HP1b chromo inh
C#Cc1cccc2c1c(C(=O)c1ccc(Cn3c(C)nc4cnccc43)c(F)c1)cn2C(=O)N(C)C	/	/	/	-8.4%	/	/
NC(N)=NCCC[C@H](N)C(=O)O	/	/	54.0%[12.7 µM]	?	/	/
CC1CN(C(=O)c2ccc(S(=O)(=O)Nc3ccccc3F)cc2)CC(C)O1 (configuration not stated)	-7.9%	-2.1%	-4.7%	/	-3.9%	45.9%
CN(C)CCc1nc2ccccc2c(=O)n1-c1ccccc1	/	12.2%	-26.0%[12.7 µM]	13.1%	3.5%[11.4 µM]	/
Cc1[nH]c2ccccc2c1CN1CCCCC1	-13.2%	/	/	/	/	3.1%
Cc1ccc(Cl)cc1N1CCN(C(=O)c2cn(CC(C)C)c(=O)c3c2c2ccccc2n3C)CC1	-30.4%	?	?	/	/	11.7%
COc1ccc(CN2C(=O)CC(=O)NC2=S)cc1	-10.7%	?	70.8µM*	?	?	30.2%
CN(C)c1ccc(/C=C/c2cc[n+](C)c3ccccc23)cc1	22.4µM*	79.4µM*	?	56.2µM*	?	44.7µM*
O=C(Nc1ccccc1C(F)(F)F)c1cccn(Cc2ccccc2)c1=O	1.0%	2.4%	6.7%[59 µM]	/	/	42.1%
COC(=O)c1nc(-c2ccc3c(n2)C(=O)C(N)=C(OC)C3=O)c(N)c(-c2ccc(OC)c(OC)c2O)c1C	-31.0%	?	10µM*	15.8µM*	/	-3.8%
CC(=O)OC1CC2C(C)(C)C(O)C=C[C@@]2(C)C2CC[C@]3(C)C(=CC(=O)OC3c3ccoc3)[C@]12C (some centres not stated)	/	/	-18.9%[2.33 µM]	-6.3%	/	/
c1ccc2c(CN3CCCCCCC3)c[nH]c2c1	28.2µM*	-5.4%	?	4.8%	-1.2%	-8.9%
Cc1ccc(N/N=C/C=C/c2ccco2)cc1	50.1µM*	/	/	/	/	?
Cc1[nH]c2ccccc2c1CN(C)C	/	/	-36.9%[2.33 µM]	9.0%	/	/
CCCCCCNc1nc(OC)nc(N2CC3CC(C2)c2cccc(=O)n2C3)n1 (configuration not stated)	-17.1%	-13.6%	-16.8%	8.5%	1.0%	26.0%
COC(C(=O)C(O)C(C)O)C1Cc2cc3cc(OC4CC(OC5CC(O)C(OC)C(C)O5)C(OC(C)=O)C(C)O4)c(C)c(O)c3c(O)c2C(=O)C1OC1CC(OC2CC(OC3CC(C)(O)C(OC(C)=O)C(C)O3)C(O)C(C)O2)C(O)C(C)O1 (configuration not stated)	/	/	-2.3%[59 µM]	7.5%	/	/
O=C(O)COc1ccccc1	-2.1%	?	0.6%[0.501 µM]	-2.8%	0.6%	47.5%
O=C1NC(=O)N(c2ccc3c(c2)OCO3)C(=O)/C1=C/c1ccc(N2CCCCC2)o1	-3.3%	-36.4%	50.1µM*	-9.2%	-3.5%	24.5%
CC(C)(C)OC(=O)NNC(=S)NC1CCCCC1	-3.4%	-15.8%	25.1µM*	10.7%	-3.5%[11.4 µM]	29.1%
O=C1NO[C@H]2[C@@H]1CN[C@@H]2C(=O)O	/	/	/	-2.0%	/	/
Cc1ccc(N2C(=O)/C(=C/c3ccc(CN(CCC#N)S(C)(=O)=O)o3)C(=O)NC2=S)cc1	17.8µM*	50.1µM*	7.94µM*	20µM*	31.6µM*	50.1µM*
N#Cc1cc2c(nc1SCC(=O)Nc1ccc(C(F)(F)F)cc1)C1CCN2CC1	-4.1%	0.0%	5.2%[59 µM]	/	/	35.6%
CCOC(=O)c1c(-n2c(C)cc(/C=C3/C(=O)NC(=O)N(CC)C3=O)c2C)sc2c1CCCC2	-18.9%	/	/	/	/	25.8%
O=[N+]([O-])c1cc(F)c(N2CCCCCC2)cc1N1CCNCC1	-27.6%	?	/	3.1%	0.2%	-2.0%
CCCCCc1cc(O)c2c(c1)OC(C)(C)C1CC=C(C)CC21 (configuration not stated)	/	/	-40.3%[12.7 µM]	16.4%	/	/
SMILES	JMJD2A Tudor inh	BAZ2B inh	G9a block	Sfp PPTase inh	L3MBTL1 inh	HP1b chromo inh
CC(C)(C)C(=O)Cn1c(NCCCl)nc2ccccc21	-10.3%	-21.5%	39.8µM*	7.6%	1.6%	31.6%
Cc1ccc(CC2C(=O)N(C)C(=O)N(C)C2=O)s1	-27.4%	-2.7%	7.94µM*	35.5µM*	-2.0%	8.4%
COc1ccc(CC(=O)NC(=S)NNC(=O)COc2c(C)cccc2C)cc1	15.8µM*	8.5%	1.12µM*	2.3%	6.2%	?
CC(C)Oc1ccc(C(=O)Nc2ccc3c(c2)CCCN3C(=O)c2cccs2)cc1	?	-13.7%	-14.8%[59 µM]	/	/	-14.5%
Clc1cccc(CNCCc2ccc3c(c2)OCO3)c1	28.2µM*	79.4µM*	44.7µM*	-0.4%	/	?
Cl.Cl.Cl.Cl.Cl.Cl.N.N.N.N.NNNNN.NNNNN.O.O.[Ru].[Ru].[Ru]	/	/	/	50.1µM*	/	/
CCc1ccc(-n2c(O)c(/C=N/N3CCCCC3c3cccnc3)c(=O)[nH]c2=O)cc1 (configuration not stated)	-15.1%	-8.3%	6.3%[59 µM]	5.4%	9.7%	57.9%
C[C@]12CCC3C(CC[C@H]4C[C@@H](O)CC[C@]34C)[C@@H]1CCC2=O (some centres not stated)	/	/	/	19.2%	/	/
Cc1cccc(-n2c(-c3cccs3)nc3ccccc3c2=O)c1	?	79.4µM*	0.1%[59 µM]	4.2%	?	12.7%
CCC1OC2(C)C(O)C(/C=C/C=C/C=C/c3oc(=O)cc(OC)c3C)OC1(C)C2OC(C)=O (configuration not stated)	/	/	/	-17.1%	/	/
O=C(O)CCn1cc(C=C2C(=O)NC(=S)NC2=O)c(-c2ccccc2)n1	12.6µM*	79.4µM*	/	14.1µM*	?	-16.5%
COc1cc(/C=N/NC(=O)c2cnccn2)cc(OC)c1OC	9.4%	-6.0%	?	-4.8%	1.2%	-6.7%
C[C@@H]1OC=C2[C@@H](O)[C@H]3O[C@H]3C(=O)[C@@]23[C@H]1[C@H]1C2=C([C@@H](O)[C@H]4O[C@@H]4C2=O)[C@@H]3O[C@@H]1C	/	/	/	22.5%	/	/
COc1ccc(N2C(=O)/C(=C/c3cccs3)C(=O)NC2=S)cc1	35.5µM*	-38.5%	7.08µM*	8.91µM*	/	-16.7%
O=C1NC(=S)NC(=O)C1=Cc1ccc2c(c1)CCN2CCCCl	7.94µM*	25.1µM*	10µM*	15.8µM*	/	?
O=C1[C@H]2[C@@H](C3CC3)N3C(=O)CN(CC4CC4)C(=O)[C@@]3(Cc3ccccc3)[C@H]2C(=O)N1c1ccccc1	-10.1%	/	/	/	6.8%	45.2%
O=C1NC(=O)N(c2ccc3c(c2)OCO3)C(=O)/C1=C\c1ccc(-c2ccccc2C(=O)O)o1	31.6µM*	79.4µM*	10µM*	50.1µM*	?	?
N[C@@H](Cn1oc(=O)[nH]c1=O)C(=O)O	3.98µM*	/	10µM*!	44.7µM*	/	-7.5%
